From the supplement of paper PMC10849652
About 8,800 targets were measured; listed, in parts, are those with a hit and a random draw of the rest. About 0.5% of all pairs of compound and target were hits. Values without a mark were called inactive.

What was measured:
Assay in all cases: log2 fold change, soluble protein after heating vs DMSO (PISA); higher = thermal stabilisation; K562 lysate, 10 uM; active = over 0.2 and 3.5 SD of the protein, either way, in both replicates (recomputed)
[1] = compound: NCC(=O)Nc1ccc(-n2nc(C(F)(F)F)cc2-c2ccc3c(ccc4ccccc43)c2)cc1
Outline: (§1)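 K562 pellets were dounce-homogenised in PBS pH 7.4 with 1 mM MgCl2, and the crude extract at 1 mg/mL protein was treated with 10 μM compound for 30 min. Aliquots were heated for 3 min across 48°C-58°C, pooled, and brought to 0.5% NP-40 at 4°C; soluble protein was the supernatant after 21,000xg for 90 min. Soluble protein was quantified by TMTpro 16plex LC-MS/MS with channel sums equalised, and reported as log2 fold change in thermal stability against DMSO controls, with values from duplicates.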

[2] = compound: O=C(CCCCCCC(=O)Nc1ccccc1)NO [vorinostat]
Outline: as §1

[3] = compound: O=C(O)c1ccc2c(c1)nc(Nc1cccc(Cl)c1)c1ccncc12 [silmitasertib]
Outline: as §1

[4] = compound: O=C1NC(=O)C(c2cnc3ccccn23)=C1c1cn2c3c(cc(F)cc13)CN(C(=O)N1CCCCC1)CC2
Outline: as §1

[5] = compound: c1cn2cc(-c3ccc4cn[nH]c4c3)nc(Nc3ccc(N4CCOCC4)cc3)c2n1 [entospletinib]
Outline: as §1

UniProt O00329, sequence (O00329 whole entry, looked up): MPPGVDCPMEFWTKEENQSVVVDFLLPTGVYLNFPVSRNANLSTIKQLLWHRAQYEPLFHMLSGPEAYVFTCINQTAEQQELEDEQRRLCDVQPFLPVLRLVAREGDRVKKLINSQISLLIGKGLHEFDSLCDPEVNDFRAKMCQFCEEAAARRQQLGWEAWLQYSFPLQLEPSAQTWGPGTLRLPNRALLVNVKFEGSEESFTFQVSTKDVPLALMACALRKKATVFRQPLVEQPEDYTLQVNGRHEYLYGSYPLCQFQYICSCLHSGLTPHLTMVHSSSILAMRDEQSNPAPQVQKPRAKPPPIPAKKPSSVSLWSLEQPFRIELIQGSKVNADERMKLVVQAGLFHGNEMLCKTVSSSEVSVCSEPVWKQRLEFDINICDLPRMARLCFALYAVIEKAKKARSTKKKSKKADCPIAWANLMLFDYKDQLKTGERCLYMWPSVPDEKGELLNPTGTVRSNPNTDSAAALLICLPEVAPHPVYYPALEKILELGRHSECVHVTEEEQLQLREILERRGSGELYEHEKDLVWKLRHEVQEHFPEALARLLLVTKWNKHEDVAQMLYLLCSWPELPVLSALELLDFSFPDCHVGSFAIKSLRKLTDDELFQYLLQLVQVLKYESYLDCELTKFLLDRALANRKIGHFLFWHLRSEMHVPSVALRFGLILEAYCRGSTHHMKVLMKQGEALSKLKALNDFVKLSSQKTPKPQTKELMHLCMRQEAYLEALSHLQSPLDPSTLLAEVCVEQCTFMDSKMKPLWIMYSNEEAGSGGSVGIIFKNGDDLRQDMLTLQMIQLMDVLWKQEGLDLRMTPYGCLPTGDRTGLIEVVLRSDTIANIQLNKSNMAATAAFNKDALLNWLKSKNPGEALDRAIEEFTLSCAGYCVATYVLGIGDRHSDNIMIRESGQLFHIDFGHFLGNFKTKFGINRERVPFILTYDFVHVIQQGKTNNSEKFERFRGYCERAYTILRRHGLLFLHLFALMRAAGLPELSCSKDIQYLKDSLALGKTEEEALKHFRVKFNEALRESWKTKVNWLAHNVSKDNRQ
UniProt O60825, sequence (O60825 whole entry, looked up): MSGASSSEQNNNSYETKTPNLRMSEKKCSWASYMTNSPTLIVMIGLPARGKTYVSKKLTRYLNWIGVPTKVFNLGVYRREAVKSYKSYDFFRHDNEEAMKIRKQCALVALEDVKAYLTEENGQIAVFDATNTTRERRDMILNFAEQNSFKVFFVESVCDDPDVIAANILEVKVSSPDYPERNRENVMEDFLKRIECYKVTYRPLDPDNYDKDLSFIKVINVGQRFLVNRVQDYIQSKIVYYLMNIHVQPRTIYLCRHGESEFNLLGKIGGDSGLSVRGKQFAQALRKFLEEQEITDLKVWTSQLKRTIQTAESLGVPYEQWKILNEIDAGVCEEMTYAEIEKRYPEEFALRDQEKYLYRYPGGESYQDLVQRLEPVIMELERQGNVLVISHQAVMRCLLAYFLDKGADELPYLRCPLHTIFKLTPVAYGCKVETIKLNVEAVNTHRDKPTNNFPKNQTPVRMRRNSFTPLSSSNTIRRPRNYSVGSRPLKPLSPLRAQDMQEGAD
UniProt P46020, sequence (P46020 whole entry, looked up): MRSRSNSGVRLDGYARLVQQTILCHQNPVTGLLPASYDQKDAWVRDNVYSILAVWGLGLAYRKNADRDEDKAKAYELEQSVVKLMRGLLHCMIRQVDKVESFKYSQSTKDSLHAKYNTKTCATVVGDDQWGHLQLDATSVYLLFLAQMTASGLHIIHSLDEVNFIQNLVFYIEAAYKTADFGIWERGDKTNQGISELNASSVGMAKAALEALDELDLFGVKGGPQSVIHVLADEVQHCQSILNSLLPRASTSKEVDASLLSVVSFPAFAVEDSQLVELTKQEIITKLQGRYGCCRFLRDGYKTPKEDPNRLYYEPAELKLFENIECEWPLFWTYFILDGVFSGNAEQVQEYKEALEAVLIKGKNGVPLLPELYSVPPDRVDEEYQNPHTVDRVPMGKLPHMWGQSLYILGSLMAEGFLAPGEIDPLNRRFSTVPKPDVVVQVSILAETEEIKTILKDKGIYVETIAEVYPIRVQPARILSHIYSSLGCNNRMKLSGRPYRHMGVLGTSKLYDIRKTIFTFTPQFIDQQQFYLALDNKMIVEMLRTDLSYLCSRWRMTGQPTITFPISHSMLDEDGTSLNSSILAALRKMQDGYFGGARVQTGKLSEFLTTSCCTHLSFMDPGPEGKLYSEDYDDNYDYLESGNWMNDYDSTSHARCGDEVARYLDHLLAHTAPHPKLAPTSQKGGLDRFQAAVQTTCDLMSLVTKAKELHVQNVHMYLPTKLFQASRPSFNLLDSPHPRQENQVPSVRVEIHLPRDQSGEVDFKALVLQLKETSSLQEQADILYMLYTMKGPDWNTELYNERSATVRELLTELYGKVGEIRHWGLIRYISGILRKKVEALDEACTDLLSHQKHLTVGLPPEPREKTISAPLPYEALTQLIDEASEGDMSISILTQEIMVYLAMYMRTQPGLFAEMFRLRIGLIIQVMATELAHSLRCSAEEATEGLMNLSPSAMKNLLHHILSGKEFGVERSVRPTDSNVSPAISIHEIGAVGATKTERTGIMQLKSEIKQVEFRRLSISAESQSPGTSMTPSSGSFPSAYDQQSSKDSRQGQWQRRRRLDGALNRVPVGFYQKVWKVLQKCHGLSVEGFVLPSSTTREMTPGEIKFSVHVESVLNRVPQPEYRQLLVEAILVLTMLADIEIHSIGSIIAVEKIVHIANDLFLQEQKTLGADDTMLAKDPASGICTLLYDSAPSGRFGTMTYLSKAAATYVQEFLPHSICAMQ
UniProt Q9BRX2, sequence (Q9BRX2 whole entry, looked up): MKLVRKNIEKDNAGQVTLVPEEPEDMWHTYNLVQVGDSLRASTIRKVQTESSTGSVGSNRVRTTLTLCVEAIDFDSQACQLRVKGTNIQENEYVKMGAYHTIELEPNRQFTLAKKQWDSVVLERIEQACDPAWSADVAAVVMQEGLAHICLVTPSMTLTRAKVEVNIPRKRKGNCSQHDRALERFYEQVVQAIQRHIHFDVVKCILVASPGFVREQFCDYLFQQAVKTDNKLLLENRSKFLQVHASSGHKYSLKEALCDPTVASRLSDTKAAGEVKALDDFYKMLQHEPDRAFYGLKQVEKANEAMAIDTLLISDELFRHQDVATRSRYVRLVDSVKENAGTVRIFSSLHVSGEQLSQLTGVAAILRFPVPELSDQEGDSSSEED
UniProt P53350, sequence (P53350 whole entry, looked up): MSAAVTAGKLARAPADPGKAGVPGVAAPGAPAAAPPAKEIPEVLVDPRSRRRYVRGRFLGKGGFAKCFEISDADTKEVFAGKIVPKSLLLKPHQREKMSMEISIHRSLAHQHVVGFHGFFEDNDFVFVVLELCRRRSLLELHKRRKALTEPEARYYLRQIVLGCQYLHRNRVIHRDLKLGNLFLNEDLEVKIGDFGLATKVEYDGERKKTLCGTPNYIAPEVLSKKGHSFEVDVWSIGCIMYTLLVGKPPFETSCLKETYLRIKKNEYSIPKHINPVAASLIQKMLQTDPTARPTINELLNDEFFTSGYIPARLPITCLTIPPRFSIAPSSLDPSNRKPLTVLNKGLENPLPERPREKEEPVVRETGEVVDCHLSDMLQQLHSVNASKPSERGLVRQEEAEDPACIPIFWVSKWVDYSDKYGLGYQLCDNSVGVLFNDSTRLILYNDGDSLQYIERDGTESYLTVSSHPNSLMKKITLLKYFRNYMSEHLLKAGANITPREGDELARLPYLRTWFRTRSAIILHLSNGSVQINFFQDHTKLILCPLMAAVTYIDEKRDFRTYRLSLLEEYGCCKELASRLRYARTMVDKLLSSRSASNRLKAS
UniProt Q9NVM4, sequence (Q9NVM4 whole entry, looked up): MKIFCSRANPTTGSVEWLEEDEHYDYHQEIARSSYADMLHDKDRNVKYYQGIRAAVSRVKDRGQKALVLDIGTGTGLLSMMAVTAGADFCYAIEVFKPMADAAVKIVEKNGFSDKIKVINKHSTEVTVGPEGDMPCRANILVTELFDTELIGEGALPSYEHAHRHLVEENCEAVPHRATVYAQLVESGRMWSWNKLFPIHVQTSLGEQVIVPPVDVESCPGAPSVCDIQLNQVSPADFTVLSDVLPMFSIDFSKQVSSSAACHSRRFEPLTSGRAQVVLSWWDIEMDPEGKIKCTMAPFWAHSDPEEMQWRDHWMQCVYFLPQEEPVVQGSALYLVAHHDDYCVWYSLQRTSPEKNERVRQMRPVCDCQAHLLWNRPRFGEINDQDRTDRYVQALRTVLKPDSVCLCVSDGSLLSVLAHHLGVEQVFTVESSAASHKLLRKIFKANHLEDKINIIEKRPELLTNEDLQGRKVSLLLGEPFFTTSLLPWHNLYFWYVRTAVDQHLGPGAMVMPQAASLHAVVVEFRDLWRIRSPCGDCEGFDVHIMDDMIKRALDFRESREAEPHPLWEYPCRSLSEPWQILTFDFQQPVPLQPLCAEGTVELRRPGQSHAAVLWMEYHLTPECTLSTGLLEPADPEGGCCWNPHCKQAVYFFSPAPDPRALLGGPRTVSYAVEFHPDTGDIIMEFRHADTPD
UniProt P57721, sequence (P57721 whole entry, looked up): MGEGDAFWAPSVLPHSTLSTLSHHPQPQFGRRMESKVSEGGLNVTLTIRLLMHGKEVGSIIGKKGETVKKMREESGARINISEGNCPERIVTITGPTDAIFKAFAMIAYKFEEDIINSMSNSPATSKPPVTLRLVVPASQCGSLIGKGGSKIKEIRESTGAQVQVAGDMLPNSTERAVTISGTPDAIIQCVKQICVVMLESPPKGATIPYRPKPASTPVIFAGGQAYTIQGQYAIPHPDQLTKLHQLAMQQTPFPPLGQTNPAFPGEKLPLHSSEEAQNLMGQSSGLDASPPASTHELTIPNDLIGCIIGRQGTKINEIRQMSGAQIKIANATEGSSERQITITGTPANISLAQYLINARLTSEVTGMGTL
UniProt P45877, sequence (P45877 whole entry, looked up): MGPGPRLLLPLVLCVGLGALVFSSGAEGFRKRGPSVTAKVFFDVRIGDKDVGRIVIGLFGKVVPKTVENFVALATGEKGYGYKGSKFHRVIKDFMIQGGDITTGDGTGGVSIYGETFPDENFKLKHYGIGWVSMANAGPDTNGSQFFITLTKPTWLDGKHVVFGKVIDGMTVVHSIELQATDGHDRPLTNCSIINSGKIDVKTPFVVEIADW

Target | log2 fold change [1] | log2 fold change [2] | log2 fold change [3] | log2 fold change [4] | log2 fold change [5]
PPIC (UniProt P45877) | 0.12 | 0.044 | 0.021 | 0.262 | 
PLK1 (UniProt P53350) | 0.027 | -0.638 (active) | 0.005 | 0.022 | 0.072
PPP2R5C isoform 5 (UniProt Q13362) | 0.002 | 0.049 | 0.019 | 0.022 | 0.011
PDCD6IP isoform 2 (UniProt Q8WUM4) | -0.001 | -0.473 (active) | 0.019 | -0.006 | 0.018
PPIL3 (UniProt Q9H2H8) | 0.084 | -0.155 | -0.022 | 0.029 | -0.016
PFDN2 (UniProt Q9UHV9) | -0.049 | 0.098 | 0.015 | -0.068 | 0.007
PHKA1 (UniProt P46020) | 0.002 | -0.223 (active) | 0.184 | -0.001 | -0.01
POLR3E (UniProt Q9NVU0) | -0.017 | -0.263 (active) | -0.023 | 0.027 | -0.004
PRKCSH (UniProt P14314) | 0.002 | 0.141 | -0.015 | -0.001 | 0.001
PTPN23 (UniProt Q9H3S7) | -0.011 | -0.266 (active) | -0.007 | 0 | 0.009
PRKACA (UniProt P17612) | -0.114 | 0.007 | -0.02 | 0.033 | 0.03
PHKG1 isoform 2 (UniProt Q16816) | 0.053 | -0.342 | 0.259 | -0.123 | -0.002
PPP2R5C isoform 2 (UniProt Q13362) | -0.004 | -0.12 | 0.015 | 0.086 | 
PHKB isoform 3 (UniProt Q93100) | -0.023 | -0.288 (active) | 0.07 | 0.016 | 0.023
PHKA2 (UniProt P46019) | 0.017 | -0.29 (active) | 0.105 | -0.048 | -0.012
PELO (UniProt Q9BRX2) | 0.021 | -0.495 (active) | 0.058 | 0.02 | 0.006
PIK3R2 (UniProt O00459) | -0.007 | -0.245 | 0.201 | -0.029 | -0.092
PLXNB2 (UniProt O15031) | 0.003 | 0.033 | 0.001 | 0.019 | -0.03
PIK3C3 (UniProt Q8NEB9) | -0.04 | -0.066 | 0.037 | 0.019 | -0.014
PCBP2 isoform 3 (UniProt Q15366) | -0.071 | -0.252 (active) | 0.042 | -0.035 | 0.01
PTGES2 (UniProt Q9H7Z7) | -0.175 | -0.197 | 0.304 | 0.12 | 0.085
PIP4K2C (UniProt Q8TBX8) | 0.021 | -0.07 | 0.425 (active) | 0.063 | 0.004
PIP4K2A (UniProt P48426) | 0.027 | 0.024 | 0.225 | 0.007 | -0.029
PIAS2 (UniProt O75928) | 0.469 (active) | -0.334 (active) | -0.091 | -0.054 | 0.01
PCIF1 (UniProt Q9H4Z3) | -0.018 | -0.011 | 0.112 | 0.036 | 0.085
PPM1H (UniProt Q9ULR3) | -0.004 | 0.206 | -0.05 | -0.045 | -0.002
PIK3CD (UniProt O00329) | -0.059 | -0.516 (active) | 0.223 | -0.004 | 

Target | log2 fold change [1] | log2 fold change [2] | log2 fold change [3] | log2 fold change [4] | log2 fold change [5]
PEX2 (UniProt P28328) | -0.055 | -0.25 | 0.042 | 0.043 | 
PLEKHA5 isoform 6 (UniProt Q9HAU0) | -0.029 | -0.305 (active) | -0.003 | -0.016 | 0.022
PRKCSH isoform 2 (UniProt P14314) | -0.046 | 0.126 | -0.057 | -0.019 | 0.037
PIGO (UniProt Q8TEQ8) | -0.156 | 0.15 | 0.18 | 0.121 | -0.015
PREP (UniProt P48147) | 0.006 | -0.153 | 0.008 | -0.01 | 0.014
PUF60 isoform 2 (UniProt Q9UHX1) | -0.061 | 0.23 | 0.075 | 0.026 | 0.027
PIKFYVE (UniProt Q9Y2I7) | 0.031 | -0.476 (active) | 0.03 | -0.026 | -0.014
POLD3 (UniProt Q15054) | 0.045 | -0.335 (active) | -0.02 | -0.03 | 0.011
PWP1 (UniProt Q13610) | -0.082 | 0.139 | -0.033 | 0.022 | -0.003
PLA2G4B isoform 6 (UniProt P0C869) | -0.008 | 0.002 | -0.017 | 0.264 | 0.06
PUS3 (UniProt Q9BZE2) | 0.051 | -0.527 (active) | 0.11 | 0.017 | -0.041
PCBP3 (UniProt P57721) | 0.016 | -0.371 (active) | 0.001 | -0.001 | 0.016
PRMT7 (UniProt Q9NVM4) | -0.017 | -0.174 | -0.011 | 0.04 | -0.018
POLR2M (UniProt P0CAP2) | 0.034 | 0 | -0.029 | -0.027 | 0.076
PRKCB isoform 2 (UniProt P05771) | 0.046 | -0.145 | 0.012 | -0.164 | 0.004
PPCDC (UniProt Q96CD2) | 0.001 | -0.002 | 0.071 | -0.015 | 0.002
PDE4DIP isoform 4 (UniProt Q5VU43) | 0.077 | 0.029 | -0.029 | 0.057 | -0.025
PDAP1 (UniProt Q13442) | 0.014 | 0.118 | 0.005 | -0.004 | -0.027
PTMA (UniProt P06454) | -0.002 | 0.093 | -0.036 | 0.023 | -0.025
PFKFB2 (UniProt O60825) | -0.007 | -0.39 (active) | 0.033 | 0.026 | 0.018
PWP2 (UniProt Q15269) | 0.007 | -0.547 (active) | 0.029 | -0.014 | 0.019
PI4K2A (UniProt Q9BTU6) | -0.006 | -0.005 | 0.074 | -0.009 | 0.001
PLEKHF1 (UniProt Q96S99) | -0.019 | -0.272 (active) | 0.07 | -0.014 | 0.014
PPFIA2 (UniProt O75334) | 0.05 | -0.053 | -0.074 | 0.069 | -0.036
PKN1 isoform 2 (UniProt Q16512) | 0.002 | -0.131 | -0.012 | -0.138 | -0.009
PDCD6IP (UniProt Q8WUM4) | 0.065 | -0.332 (active) | -0.005 | 0.009 | -0.009
